# Compound activity: PubChem, National Center for Advancing Translational Sciences (NCATS)
# FMDV antiviral = blocks foot and mouth disease virus. 1.2% of 410,000 active. FMDV antiviral cell-based qHTS. Potency, µM (highest dose often 57.9 µM), actives largely listed as inhibitors. AID 1159524; calls by dose curve; tested in HEK293T cells; further: read-out not given here; nearly all actives have a fitted effect of over 45% in size
# Shiga inhibitor = inhibitors of Shiga toxin in Vero cells. Vero cells, Shiga toxin protein synthesis inhibition reporter. inhibition, % at 38.7 µM. 9.2% of 290,000 active; in the data active means inhibition mostly above about 28%, no sharp cut-off; inactive means mostly below about 43%
# Cycloheximide cs = counter-screen hit for Shiga toxin inhibitors, cycloheximide; 12% of 300,000 active; cell reporter, cycloheximide protein synthesis inhibition counterscreen; AID 2314; max response, %; in the data active means max response mostly above about 13%, no sharp cut-off; inactive means mostly below about 14%; further: read at 38.3 µM for the half of the compounds with a filed dose
# Sm TGR inh = blocks Schistosoma mansoni thioredoxin glutathione reductase. Q962Y6. purified TGR, DTNB reduction, TNB absorbance 405 nm. Potency, µM (titrated, usually from 114 µM), hits mostly inhibitors. 3% of 360,000 active; active means well fitted inhibition curve with a large enough effect; inconclusive means small, poorly fitted or top-dose-only effect; inactive means no such curve, though single readings can be large or run the other way; further: nearly all actives have a fitted effect of over 60% in size
#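 TGR 20 nM + NADPH 100 uM (dispensed conc.), cpd preinc 15 min RT; start with NADPH (500 uM addition) then DTNB (15 mM addition). Kinetic TNB absorbance, 405 nm filter. Four-parameter Hill fit across titration.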
# A number is an active result; - = inactive; ? = inconclusive; . = no result given. Most compounds without a hit are left out; they make up all but 12% or so of the library.
SMILES,FMDV antiviral,Shiga inhibitor,Cycloheximide cs,Sm TGR inh
CC(C)C(=O)NC(Nc1cccc([N+](=O)[O-])c1)C(Cl)(Cl)Cl (stereo not given),-,-,-,.
COC/C=C/C1=CC2=CC(=O)C(C)(OC(=O)c3cnc4ccccc4n3)C(=O)C2=CN1c1ccccc1 (stereo not given),-,-,-,22µM
Cc1cccc(NC(=O)c2nc(S(C)(=O)=O)ncc2Cl)c1,25.1µM,.,.,4.47µM
O=C(NCc1ccco1)Nc1ccc(OC(F)(F)F)cc1,-,-,18,-
Cc1ccc(OCc2cc(C(=O)N3CCCC3)no2)cn1,-,74,44,-
COc1ccccc1-c1ccnc(-n2ncc(C(=O)NCCc3ccccn3)c2C)n1,-,.,.,.
COc1ccc(CCNC(=O)c2c(C)oc3ncn(CC(C)C)c(=O)c23)c(OC)c1,-,.,.,-
CC(=O)C(C)Oc1ccc2c3c(c(=O)oc2c1)CCCCC3 (stereo not given),-,83,50,-
O=C(Oc1ccc2ccccc2c1)c1ccccc1,-,-,22,-
O=c1[nH]c(CSc2ccccn2)nc2c1cnn2-c1ccccc1,-,30.9,-,-
Cc1ccc2cn[nH]c2c1NC(N)=S,-,48,-,-
CN(C)Cc1ccccc1-c1cc(N(C)Cc2ccco2)ncn1,-,.,.,.
CCOC(=O)[C@]12Cc3cc(C)ccc3[C@H]1N(C(C)C)C(=O)c1ccccc12,10µM,.,.,.
COc1ccc2nc(NC(=O)Nc3ccccc3OC)sc2c1,-,101.9,48.6,-
O=C(O)CCCC(=O)Nc1ccc(OCc2nc3ccccc3s2)cc1,-,98,50,.
COc1ccc(N(Cc2ccccc2)C(=O)c2nc(SC)ncc2Cl)cc1,-,.,.,-
COc1ccc(C(=O)O/N=C(\N)c2cccc(C)c2)cc1OC,-,45,36,-
Cc1noc(NS(=O)(=O)c2ccc(NC(=O)c3ccc(F)cc3)cc2)c1C,-,.,.,.
Cc1[nH]n(-c2ccc([N+](=O)[O-])cc2)c(=O)c1C=NCCc1ccc(S(N)(=O)=O)cc1,-,-,-,-
O=C(CSCc1c(Cl)cccc1Cl)NCc1ccco1,-,-,-,-
CC(=O)c1cccc(NC(=S)NC(=O)c2ccc(Br)cc2)c1,-,-,32.1,-
CCOC(=O)c1cc(-c2ccc(OC)cc2)n(CCC(=O)NC2CCC(C)CC2)c1C (stereo not given),-,.,.,-
c1ccc2c(c1)nc1n2C2(N3CCOCC3)CCCC2C1N1CCOCC1 (stereo not given),-,-,10,32µM
O=c1cnc2ccccc2n1Cc1ccc(Br)cc1,-,56,18,-
O=C(N/N=C/C=C/c1ccccc1)c1cccc(Br)c1,-,-,-,-
SMILES,FMDV antiviral,Shiga inhibitor,Cycloheximide cs,Sm TGR inh
CCOc1ccc2c(c1)c(=O)c(S(=O)(=O)c1ccc(Cl)cc1)cn2Cc1ccccc1C,-,.,.,-
COC(=O)c1cccc(COC(=O)CNC(=O)c2ccco2)c1,-,-,-,-
CCc1ccc(OCC(=O)NC(C)C)cc1,-,110.7,27.1,-
CCOc1ccc(S(=O)(=O)Nc2ccc3c(c2)c(C(C)=O)c(C)n3S(=O)(=O)c2ccc(OCC)cc2)cc1,-,.,.,-
O=C(Nc1nc2ccccc2[nH]1)c1ccc(Cl)c(S(=O)(=O)N2CCCC2)c1,?,-,33.4,-
O=C(/C=C/C(Cl)(Cl)Cl)Nc1ccc(Cl)cc1,-,.,.,.
CCOC(=O)c1ccccc1NC(=O)C1CCCO1 (stereo not given),-,-,-,-
Cc1ccccc1Oc1nc(-c2ccccn2)nc2ccccc12,-,46,39,-
CCCCn1c(-c2ccc(C(C)(C)C)cc2)nc2cc3[nH]c(=O)c(C(C)C)nc3cc21,35.5µM,-,-,-
CC(CCc1ccccc1)NC(=O)c1cccs1 (stereo not given),.,-,-,-
Fc1ccc2cnc(-c3ccccc3)c(-c3cccc(C(F)(F)F)c3)c2c1,-,.,.,-
CS(=O)(=O)Nc1ccc(C2=NN(S(C)(=O)=O)C(c3ccccc3)C2)cc1 (stereo not given),-,41.8,-,-
Cc1cccc(OCCn2c(SCC(N)=O)nc3ccccc32)c1,-,.,.,-
CCOc1ccc(NC(=O)Nc2cccc(C)n2)cc1,-,72.0,27.6,-
O=C(NCc1ccco1)Nc1ccc(Br)cc1,-,66,-,-
COc1ccc(S(=O)(=O)N2CCCC(C(=O)O)C2)cc1Cl (stereo not given),-,-,-,-
CN(C)C=Nc1ccccc1C1C=NNC1=O (stereo not given),.,52.0,22.9,-
COc1cccc(-c2cc(C(=O)Nc3ccc(OC)cc3OC)no2)c1,-,.,.,-
COc1ccc(/C=N/NC(=O)C(=O)Nc2ccccn2)cc1OC,-,-,-,-
COc1ccc(C)cc1NC1(c2ccccc2)C(=O)c2ccccc2C1=O,-,.,.,-
